Most compounds without a hit are left out; they make up all but 2.7% or so of the library.
HSP90 refold inh = HSP90 inhibitors, primary screen, cell lysate, luminescence. Rabbit reticulocyte lysate, luciferase refolding luminescence, 3 h. actives 0.91% (n = 290,000). inhibition, % at 5.6 µM. AID 1789, 2009. Heat shock protein HSP 90 (rabbit reticulocyte lysate; luciferase refolding);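 active = inhibition above the screen-wide mean plus 3 SD, computed separately per campaign, cut at about 16% in these data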;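 note: 0% = DMSO wells and 100% = 60 µM geldanamycin wells; inhibitors lower the luminescence because luciferase stays unfolded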
SENP8 block-1 = human SENP8 protease inhibitors, primary screen, biochemical, fluorescence, Nedd8 protein substrate, uHTS | recombinant SENP8 | inhibition, % at 20 µM | actives 0.64% (n = 360,000); in the data active = inhibition mostly above about 40%, no sharp cut-off; inactive = mostly below about 27%
Target sequence (Q96LD8 whole entry, looked up): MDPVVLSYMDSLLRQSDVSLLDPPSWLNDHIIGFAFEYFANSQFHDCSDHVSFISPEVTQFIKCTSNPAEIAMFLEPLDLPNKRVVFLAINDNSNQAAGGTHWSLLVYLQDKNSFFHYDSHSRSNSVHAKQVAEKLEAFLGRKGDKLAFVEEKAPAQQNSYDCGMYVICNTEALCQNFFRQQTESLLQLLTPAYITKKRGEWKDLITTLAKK
SENP6 inh = SENP6 protease inhibitors, primary screen, biochemical, luminescence, uHTS; Sentrin-specific protease 6 (Homo sapiens), Q9GZR1; Recombinant SENP6 catalytic domain, aminoluciferin luminescence; inhibition, % at 10 µM; actives 1.8% (n = 330,000); AID 2599, 2010;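 active = inhibition above about 50% at the single tested dose, limit read from the data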;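 note: plate controls were DMSO wells with enzyme for no effect and DMSO wells lacking enzyme for full effect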
SENP8 block-2 = SENP8 protease inhibitors, primary screen, biochemical, luminescence; inhibition, % at 10 µM; actives 1.2% (n = 330,000); purified SENP8, Z-RLRGG-aminoluciferin cleavage; Sentrin-specific protease 8 (Homo sapiens), Q96LD8; in the data active = inhibition above about 50%
SENP7 block = SENP7 protease inhibitors, primary screen, biochemical, luminescence, uHTS. actives 1.5% (n = 330,000). inhibition, % at 5 µM. recombinant SENP7, Z-RLRGG-aminoluciferin luminescence, 40 min. AID 434973, 2010;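 active = inhibition above about 50% at the single test dose, limit read from the data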;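 note: plate controls were DMSO with enzyme for no effect and no enzyme buffer wells for full effect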
Target sequence (Q9BQF6 706-1050 limits assumed): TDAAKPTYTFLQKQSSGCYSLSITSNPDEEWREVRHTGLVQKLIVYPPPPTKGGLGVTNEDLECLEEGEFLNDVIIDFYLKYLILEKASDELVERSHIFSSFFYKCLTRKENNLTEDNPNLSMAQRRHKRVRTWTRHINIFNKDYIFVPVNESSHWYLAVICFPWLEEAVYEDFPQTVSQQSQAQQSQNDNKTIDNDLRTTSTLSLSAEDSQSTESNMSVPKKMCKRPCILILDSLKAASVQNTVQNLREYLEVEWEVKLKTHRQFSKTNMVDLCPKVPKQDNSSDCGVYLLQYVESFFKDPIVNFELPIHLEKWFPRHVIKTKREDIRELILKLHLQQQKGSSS
SENP8 confirm = SENP8 protease inhibitors, retest, confirmation, biochemical, luminescence, single concentration. shares compounds with SENP7 block. Recombinant SENP8, Z-RLRGG-aminoluciferin luminescence, 60 min. inhibition, % at 12.5 µM. actives 40% (n = 6,200). AID 488912, 2010;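 active = mean inhibition across replicates above about 50%, limit read from the data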
SENP6 conf = SENP6 protease inhibitors, confirmation, biochemical, luminescence, single concentration; shares compounds with SENP7 block; recombinant SENP6, Z-RLRGG-aminoluciferin luminescence; inhibition, % at 12.5 µM; actives 58% (n = 6,200); AID 488915, 2010
SENP7 confirm = SENP7 protease inhibitors, retest, confirmation, biochemical, luminescence, single concentration; recombinant SENP7, Z-RLRGG-aminoluciferin luminescence, 40 min; actives 69% (n = 6,200); AID 488917, 2010; inhibition, % at 12.5 µM; shares compounds with SENP7 block
Casp3 select = caspase-3 protease inhibitors, confirmation, selectivity assay for SENP inhibitor project, biochemical, single concentration; purified caspase-3, Z-DEVD-aminoluciferin luminescence, 60 min; inhibition, % at 12.5 µM; shares compounds with SENP7 block; actives 60% (n = 6,200);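 active = mean inhibition above about 50%, limit read from the data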;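 note: plate controls were enzyme with DMSO for no effect and wells without caspase-3 for full effect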
SENP luc ctr = luminescence interference (SENP counter-screen). inhibition, % at 12.5 µM. actives 39% (n = 6,200). Pre-incubated SENP8/Z-RLRGG-aminoluciferin, luciferase luminescence interference. shares compounds with SENP7 block;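 active = mean inhibition above about 50% when retested at one dose, limit read from the data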;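 note: plate controls were DMSO wells with completed reaction for no effect and substrate without enzyme for full effect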
Active calls of the source: *; nt = not tested or not shown.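 Rule for the calls, unless noted: active = mean inhibition above about 50% in the one-dose retest (limit read from the data); inactive = the rest.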

SMILES | HSP90 refold inh | SENP8 block-1 | SENP6 inh | SENP8 block-2 | SENP7 block | SENP8 confirm | SENP6 conf | SENP7 confirm | Casp3 select | SENP luc ctr
O=[N+]([O-])c1cccc(/C=C/c2ccc3cccc(O)c3n2)c1 | 1.6 | 28.0 | 13.2 | -9.5 | 21.8 | nt | nt | nt | nt | nt
Cc1cc(-c2nc3cccnc3s2)ccc1NS(=O)(=O)c1cccs1 | 12.7 | -396.1 | 95.3* | 91.2* | 74.0* | 89.1* | 91.8* | 98.3* | 86.0* | 55.4*
O=C(N/N=C/c1sc(=O)n(Cc2ccc(Br)cc2)c1Cl)c1ccco1 | -2.2 | -37.6 | 0.6 | 0.5 | 17.3 | nt | nt | nt | nt | nt
O=C(N/N=C/c1ccccn1)C(=O)N1CCCCCC1 | -4.0 | 26.5 | -41.7 | 2.2 | 0.9 | nt | nt | nt | nt | nt
CCOc1ccc(S(=O)(=O)Nc2ccccc2C(=O)N/N=C/c2c(OC)ccc3ccccc23)cc1 | 0.7 | -128.3 | 0.9 | 6.1 | 7.0 | nt | nt | nt | nt | nt
C=CCNCCOc1ccc(C)cc1[N+](=O)[O-] | -1.1 | 19.2 | 8.1 | -2.7 | -4.8 | nt | nt | nt | nt | nt
COc1ccc(-c2noc(C3CCCN(C(=O)c4ccccc4)C3)n2)cc1 (configuration not stated) | -4.6 | 7.5 | -23.2 | -2.9 | -6.0 | nt | nt | nt | nt | nt
c1ccc(Nc2ncnc3c2oc2ccccc23)cc1 | 0.6 | -383.3 | 51.5* | 13.7 | 35.9 | 10.0 | 6.6 | 55.6* | 37.3 | 14.3
Cc1ccc(N=Cc2c(O)c3ccccc3oc2=O)c(C)c1 | 6.2 | -152.0 | 42.4 | 45.6 | 85.8* | 53.3* | 52.1* | 34.9 | 43.9 | 1.8
CC(=O)Nc1ccc(OCc2ccc3c(c2)OCO3)cc1 | 3.0 | 15.6 | 82.4* | 67.6* | 84.7* | 74.9* | 74.1* | 93.4* | 87.8* | 51.3*
COc1cccc(-c2nc(-c3cccs3)no2)c1 | 4.8 | 24.1 | 90.0* | 82.9* | 91.8* | 13.3 | 87.2* | 97.5* | 69.9* | 62.4*
CCOc1nc(-c2ccccc2)ccc1-c1noc(-c2ccncc2)n1 | 0.8 | -100.2 | -18.6 | -12.3 | -10.0 | nt | nt | nt | nt | nt
O=C(Cc1ccccc1)N1CCN(c2ccccc2F)CC1 | -0.3 | 10.5 | 75.2* | 59.4* | -0.8 | -3.7 | -1.8 | -2.3 | 7.0 | 1.0
CC(C)(C)C(=O)c1cnc(Nc2ccccc2Cl)s1 | 3.3 | -390.5 | 90.4* | 78.9* | 83.2* | 86.4* | 89.9* | 97.3* | 75.1* | 82.7*
O=C(Nc1ccc2c(c1)OCO2)c1ccc(Cl)c(S(=O)(=O)N2CCOCC2)c1 | -0.2 | 17.1 | -4.8 | 6.6 | -4.5 | nt | nt | nt | nt | nt
CCCNC(=O)N1C[C@H](O)COC[C@H]2O[C@@H](CC(=O)N[C@@H]3CCN(Cc4ccccc4)C3)CC[C@@H]21 | nt | 23.9 | nt | nt | nt | nt | nt | nt | nt | nt
O=C(c1ccc(COc2ccc(Cl)cc2)cc1)N1CCCCC1 | -1.7 | 16.2 | 86.9* | 62.9* | 75.1* | 81.4* | 77.9* | 91.1* | 59.9* | 65.5*
O=C(CNC(=O)c1ccccc1)NCC(=O)OCC(=O)c1ccc(F)cc1 | 2.4 | 9.1 | -4.2 | 6.8 | 1.1 | nt | nt | nt | nt | nt
CCOC(=O)C(=CNc1ccc(O)c(C(=O)OC)c1)C(=O)OCC | nt | -384.2 | -1.1 | -0.8 | 0.7 | nt | nt | nt | nt | nt
Cc1cc(-c2ccccc2C(=O)O)on1 | 3.0 | 11.6 | -16.4 | 4.0 | 5.2 | nt | nt | nt | nt | nt
CC1(c2cc(F)ccc2F)NC(=O)N(CC(=O)Nc2cccc(S(=O)(=O)N3CCCC3)c2)C1=O (configuration not stated) | nt | 4.2 | -16.0 | -3.0 | -0.5 | nt | nt | nt | nt | nt
c1ccc(-c2nc(-c3ccc(-c4ccon4)s3)no2)cc1 | 3.9 | -69.5 | 55.0* | 39.7 | 80.0* | 25.1 | 25.8 | 20.2 | 18.8 | 18.2
N#Cc1c(NC(=O)c2ccccc2)sc2c1CCCCC2 | 7.2 | -38.9 | 73.7* | 50.8* | 56.2* | 9.7 | 19.5 | 23.6 | 19.8 | 25.6
O=C(Nc1nc2c(s1)CCCC2)c1ccc(Br)s1 | 4.3 | -42.6 | 59.6* | 43.8 | 52.9* | 9.1 | 49.1 | 86.2* | 44.1 | 48.9
O=C(CCc1nc2ccccc2s1)NC1CCOC1=O (configuration not stated) | 1.6 | 11.9 | 60.9* | 2.3 | 1.0 | 9.0 | 5.7 | -8.4 | 2.4 | 0.2
SMILES | HSP90 refold inh | SENP8 block-1 | SENP6 inh | SENP8 block-2 | SENP7 block | SENP8 confirm | SENP6 conf | SENP7 confirm | Casp3 select | SENP luc ctr
Cc1c(NS(=O)(=O)c2ccc(S(=O)(=O)c3ccccc3)s2)c(=O)n(-c2ccccc2)n1C | -0.9 | 20.8 | -40.2 | -2.3 | -13.5 | nt | nt | nt | nt | nt
O=c1[nH]c(/C=C/c2cccc3ccccc23)nc2ccccc12 | 3.6 | -432.0 | -8.0 | -10.6 | -1.7 | nt | nt | nt | nt | nt
COC(=O)/C=c1\sc2ncnn2c1=O | 1.1 | 15.7 | 84.9* | 7.4 | 5.7 | 5.9 | 0.7 | -3.7 | -2.6 | -1.6
Cc1[nH]nc(SCC(=O)NC(C)c2ccccc2)c1[N+](=O)[O-] (configuration not stated) | 2.5 | 17.7 | 8.4 | 12.6 | 4.0 | nt | nt | nt | nt | nt
COc1ccc(/C=C/C(=O)Nc2cccnc2Cl)cc1 | -0.2 | -17.0 | 89.2* | 88.9* | 91.5* | 8.0 | 92.2* | 100.7* | 94.6* | 61.9*
Clc1cccc(Cc2c(-c3cccc(Cl)c3)nc3c4ccccc4ccn23)c1 | nt | -201.9 | nt | nt | nt | nt | nt | nt | nt | nt
O=C(NC(=S)Nc1ccc(S(=O)(=O)Nc2nccs2)cc1)c1cccc(F)c1 | -0.9 | 8.8 | 63.1* | 39.5 | 6.3 | 12.8 | 8.0 | 7.8 | 2.8 | -0.2
CCCNS(=O)(=O)c1ccc(NC(=O)c2ccccn2)cc1 | 5.9 | 15.9 | 69.3* | 41.5 | 57.1* | 35.6 | 34.7 | 78.8* | 75.8* | 58.3*
CN(C(=O)c1ccccc1)c1nc2ccccc2s1 | 2.6 | 15.9 | 70.7* | 44.1 | 46.9 | 28.3 | 51.1* | 70.7* | 45.3 | 43.1
Cc1ccc(C(=O)NCCn2c(N)c(C#N)c3nc4ccccc4nc32)cc1 | -0.5 | -271.5 | 42.5 | 10.0 | 34.2 | nt | nt | nt | nt | nt
